Only some compounds are listed: those with a hit (about 4% of all), similar ones and a draw of the others.
KKLEB tox: reduces viability of KKLEB cystic fibrosis airway cells | KKLEB CF airway cells viability, ATPlite luminescence, overnight; active compounds read low; cells stimulated with P. aeruginosa culture filtrate | 360,000 tested, 0.36% active | AID 602141 | activity change (cytotoxicity), % at 5 µM;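 active = corrected activity change at or below -50% at 5 µM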
HIF-2a inh: inhibitors of HIF-2a; 786-0 RCC cells HIF-2a reporter, luciferase luminescence, overnight; inhibition, % at 18.8 µM; 360,000 tested, 0.72% active; AID 624352;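 active = inhibition of the luminescence signal of 40% or more relative to plate controls, in a single-dose primary screen at 18.75 µM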
CF NFkB inh: inhibitors of cystic fibrosis induced NF-kB; KKLEB NF-kB-GFP reporter, PAF-induced, GFP fluorescence overnight; inhibition, % at 5 µM; 360,000 tested, 0.86% active; AID 588850;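 active = at least 50% inhibition at 5 µM, scaled per plate between neutral and stimulator controls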;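 note: PAF is a Pseudomonas aeruginosa culture filtrate used as stimulus; plate controls were PAF-stimulated DMSO wells for no effect and unstimulated DMSO wells for full effect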
TROY NFkB inh: TROY signaling inhibition | Q293 LMP1-TROYcd NF-kB luciferase reporter, 4 h | inhibition, % at 10 µM | 360,000 tested, 0.98% active | AID 1347056;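 active = compounds whose plate-normalised and pattern-corrected inhibition of the luciferase reporter signal at the single screening dose is 50% or more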
Peg3 promoter: Peg3 promoter activity inhibition. HeLa PEG-Prom luciferase reporter, luminescence, overnight. inhibition, % at 20 µM. 360,000 tested, 1.7% active. AID 588405;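 active = inhibition of at least 50% at 20 µM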
TWEAK Fn14 block: blocks TWEAK-Fn14 interaction in a reporter cell assay; TWEAK-stimulated Fn14 reporter cells, luciferase luminescence, 8 h; inhibition, % at 10 µM; 360,000 tested, 2% active; AID 1159606; in the data active = inhibition above about 50%
* hit, by the source's call; nt = no result given.

SMILES	KKLEB tox	HIF-2a inh	CF NFkB inh	TROY NFkB inh	Peg3 promoter	TWEAK Fn14 block
COc1cc(CNn2cnnc2)ccc1OCC(=O)NC1CCCCC1	4.5	-1.3	5.5	-21.7	6.2	12.0
CCNc1nc(-c2sc(NC(=O)C(C)(C)C)nc2C)c(-n2cc(-c3ccccc3)nn2)s1	nt	-9.3	nt	-1.4	nt	86.1*
Nc1nccnc1C(=O)OCC(=O)C12CC3CC(CC(C3)C1)C2	-6.2	5.7	10.3	7.4	-24.3	13.1
O=C1/C(=C/c2ccc(N3CCOCC3)o2)SC(=Nc2ccccc2)N1CCc1c[nH]c2ccccc12	-51.3*	92.6*	-20.7	17.4	102.0*	90.5*
COc1cc(C(=O)N/N=C/c2ccc(OC(=O)c3ccccc3Cl)cc2)ccc1O	3.9	-36.0	-18.8	52.5*	5.5	-6.2
COc1ccc(NC(=O)CSCC(=O)Nc2ccccc2C(=O)N2CCCCC2)cc1	6.9	5.1	-7.4	5.7	7.7	-4.0
CCOC(=O)c1oc2ccccc2c1CN1CCN(C)CC1	7.1	12.7	-2.8	nt	-5.7	86.3*
CCN(CC(=O)Nc1ccccc1C(F)(F)F)C(=O)C1CSC2(C)CCC(=O)N12 (centres undefined)	-3.5	5.2	-15.9	6.7	0.6	-13.7
COc1ccc2c(c1)CCCN2C(N)=O	-5.3	-4.7	0.2	3.6	1.3	57.7*
O=C(N/N=C/c1ccccc1C(=O)O)c1cccc(S(=O)(=O)N2CCOCC2)c1	28.8	10.7	-31.6	-2.4	-18.5	7.7
O=C(Cn1c2ccccc2c(=O)c2ccccc21)N/N=C/c1ccc(N2CCCC2)c([N+](=O)[O-])c1	-0.6	0.6	-9.3	35.0	91.4*	64.6*
CC(Sc1nc(-c2ccccc2)c(-c2ccccc2)[nH]1)C(=O)NCC1CCCO1 (centres undefined)	2.6	17.1	5.3	-6.9	5.1	10.2
COc1ccc(-c2sc3ccccc3c2-c2ccc(OCCN(C)C)cc2)cc1	-46.6	22.5	44.3	26.2	100.7*	-46.8
CN1C[C@@H]2[C@@H]3C(=O)N(C)C(=O)[C@@H]3[C@](Cc3ccccc3)(C1=O)N2C(=O)c1ccccc1	-4.8	7.9	-0.2	-2.5	-11.4	5.9
CSCCC(NC(=O)COc1ccccc1)C(=O)N1CCCCCC1 (centres undefined)	-8.3	9.6	24.5	-21.3	4.5	21.6
Cc1ccc(S(=O)(=O)Nc2ccc(NC(=O)Nc3cccc(C(F)(F)F)c3)cc2)cc1	-38.9	7.4	48.6	40.7	95.7*	85.9*
Cc1ccc(C)c(C(Nc2ccccc2)c2ccc3ccc(C)nc3c2O)c1 (centres undefined)	nt	-57.1	nt	nt	nt	nt
Cc1ccc(S(=O)(=O)NC(C)C(=O)OCC(=O)N(C)c2ccccc2)cc1 (centres undefined)	2.2	-2.0	3.5	-4.4	3.5	3.5
CCOc1ccc(OCc2cccc(C(=O)Nc3ccc(CN4CCCCC4)cc3)c2)cc1	-18.3	-9.2	28.1	-47.4	50.1*	-85.9
COc1ccc2nc(N=Nc3ccc(N(C)C)cc3)sc2c1	-74.2*	-138.0	6.8	47.2	24.8	41.4
Cc1cc(C)nc(S/C=C/C(=O)c2ccccc2F)n1	8.2	14.7	76.4*	70.2*	96.7*	93.2*
C/C(=N/NC(=O)c1ccc(C(C)(C)C)cc1)c1ccccn1	-5.8	-169.6	26.0	-41.0	-94.8	44.9
CCOc1ccc(-c2c(C(=O)N/N=C/c3c[nH]c4ccccc34)nnn2-c2nonc2N)cc1	23.3	21.3	-22.4	6.3	27.7	58.2*
CC(C)Oc1ccccc1/C=N/Nc1ccccc1[N+](=O)[O-]	16.5	-45.0	-11.3	82.3*	-45.2	7.4
COc1ccc(N2CCN(CCC(=O)c3ccc4ccccc4c3)CC2)cc1	-8.2	-3.9	15.1	-2.0	103.8*	-1.8
SMILES	KKLEB tox	HIF-2a inh	CF NFkB inh	TROY NFkB inh	Peg3 promoter	TWEAK Fn14 block
CN1CCN(C(=O)/C=C/c2c(F)cccc2Cl)CC1	1.8	-40.8	-5.7	3.3	-2.8	-13.2
CN(C)CCOc1ccc(-c2c(-c3ccsc3)sc3ccccc23)cc1	-31.4	-2.0	42.5	-5.5	98.5*	-29.6
C=CCOc1ccc(CN(C)CC(O)COc2cccc3ccccc23)cc1 (centres undefined)	-3.6	1.9	8.8	-49.2	41.1	-26.9
Cc1ccc(NC(=O)CSc2nc3ccccc3c(=O)n2CCCN2CCCCC2)cc1C	-15.8	34.7	15.6	-23.8	54.6*	-64.7
CCCCNc1nc(N)nc(-c2cc(Cl)ccc2O)n1	-27.1	-183.9	82.5*	28.2	33.3	81.8*
CCCCC1CCC(C(=O)N(CCCC)c2c(N)n(CCCC)c(=O)[nH]c2=O)CC1 (centres undefined)	-7.0	18.5	12.8	-24.5	21.3	-7.9
Cc1ccc2sc(N(CCCN(C)C)C(=O)c3ccc(Br)s3)nc2c1C	-2.4	-10.7	18.8	-12.4	62.5*	-29.5
Cc1ccc(N2CCN(C(=O)C3CCCN(c4ncnc5c4nc4n5CCCCC4)C3)CC2)c(C)c1 (centres undefined)	-8.0	8.8	26.9	60.0*	22.6	45.2
O=C(NCCc1ccc2c(c1)OCO2)Oc1ccccc1	nt	-75.1	nt	4.0	nt	9.8
O[C@@H]1CN(Cc2ccc(-n3cccn3)cc2)CC[C@H]1N1CCN(c2ccccc2F)CC1	0.3	20.3	4.3	19.4	-0.4	33.7
O=C(Nc1ccc(-n2cnnn2)cc1)c1cn2ccccc2n1	2.9	-208.3	-12.4	-48.0	-151.8	27.4
CC(OC(=O)Cc1ccc(Cl)cc1)C(=O)NC1CCCCC1C (centres undefined)	6.7	16.2	3.9	4.4	2.4	-2.5
COc1cccc(C(O)c2ncc(-c3cccc(C(F)(F)F)c3)[nH]2)c1 (centres undefined)	-9.6	10.4	4.9	-9.3	27.3	17.6
COc1ccc(-c2sc3cc4c(cc3c2C#CC2(N)CCCCC2)OCO4)cc1	-1.9	-94.3	0.7	-45.5	93.4*	-41.4
CC(=O)c1ccc(N/N=C(/C(N)=O)C2=NC(C)(C)Cc3ccccc32)cc1	-15.9	31.3	26.2	29.7	76.7*	44.2
COc1ccc(OC)c2sc(NNC(=O)COc3ccccc3)nc12	1.3	6.2	-6.4	9.9	7.9	0.8
Cc1cccc(C)c1-n1nnnc1C1c2ccccc2C(=O)N1CCc1ccc(O)cc1 (centres undefined)	nt	0.4	nt	-20.8	nt	-27.6
Cc1cc(N2CCN(C(C(=O)NC3CCCC3)c3ccco3)CC2)c2ccccc2n1 (centres undefined)	nt	-7.3	nt	nt	nt	nt
Cn1c(NCc2ccccc2)nc2c1c(=O)n(Cc1ccc(Br)cc1)c(=O)n2C	0.3	25.1	2.1	23.8	50.6*	23.0
CCOc1cc(C=NNC(=O)N(c2ccccc2)c2ccccc2)ccc1O	-12.8	-30.3	8.2	-38.1	-60.4	-33.2
CCOc1ccc(/C=C2/SC(=S)N(CCC(=O)Nc3ccc(C(=O)O)cc3)C2=O)cc1	7.9	-80.3	14.0	-59.4	-18.8	-72.1
